Where “and” joins values, the source holds several entries; their conditions need not be identical. Equal entries are not always repeated. Inconclusive results are not listed. Calls of active or inactive are those of the source. Unless noted, calls come from the whole dose curve; as a rule, active = well fitted curve in the direction sought with a large enough effect; inconclusive = small, poorly fitted or top-dose-only effect, or another doubt; inactive = no such curve, though single readings can be large; an effect the other way counts as inactive or inconclusive. Peptide text beside a SMILES is read from it.
Key:
[1] = AP1 Signaling Pathway (AID 357; active = well fitted curve in either direction with a large enough effect, not every such curve was filed as active;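 note: ME-180 reporter cells stimulated with EGF at its EC50 level; % is set by controls: 0 for no effect and ±100 for the full control effect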)
Method in brief: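 Modulation of EGF-driven AP-1 transcription was assessed with a beta-lactamase reporter in ME-180 cells. Compound and EC50 EGF were co-incubated 5 hours at 37 °C before 2.5-hour CCF4 loading at room temperature and dual-emission reading.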

[2] = target: Cytochrome P450 1A2 (Homo sapiens) (UniProt P05177); experiment: p450-cyp1a2 (AID 410; calls by dose curve; note: potency is the fitted concentration of half-maximal effect;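 for activity change, negative = inhibition: -100% = full effect of reference inhibitor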)
Cytochrome P450 1A2 (Homo sapiens), sequence (P05177 whole entry, looked up): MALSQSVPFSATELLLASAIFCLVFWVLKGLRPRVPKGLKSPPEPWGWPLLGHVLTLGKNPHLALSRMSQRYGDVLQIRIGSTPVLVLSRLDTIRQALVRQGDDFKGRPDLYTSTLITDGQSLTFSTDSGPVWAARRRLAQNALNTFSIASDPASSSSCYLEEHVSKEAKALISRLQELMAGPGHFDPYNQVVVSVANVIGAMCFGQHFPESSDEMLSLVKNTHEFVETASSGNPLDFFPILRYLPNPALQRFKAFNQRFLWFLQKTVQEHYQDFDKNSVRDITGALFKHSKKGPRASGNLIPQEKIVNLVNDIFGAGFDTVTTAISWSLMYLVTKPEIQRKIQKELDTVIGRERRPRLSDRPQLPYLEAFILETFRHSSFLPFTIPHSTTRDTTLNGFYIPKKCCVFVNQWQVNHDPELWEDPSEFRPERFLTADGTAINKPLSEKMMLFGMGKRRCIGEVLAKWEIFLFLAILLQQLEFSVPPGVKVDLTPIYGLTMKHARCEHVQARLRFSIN
Method in brief: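 Luminescent readout of luciferin formed from Luciferin-ME by human CYP1A2; data normalized against complete inhibition by 57 uM furafylline. Enzyme 20nM, substrate 100uM at Km, 100mM KPO4 buffer, 60 min reaction at room temperature.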

[3] = Cell Viability - BJ (AID 421; calls by dose curve;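 note: potency is the fitted concentration of half-maximal effect; cells exposed to compound for 40 hours at 37 °C before readout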); conditions: BJ fibroblast viability, qHTS
Method in brief: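 Cytotoxicity as drop in intracellular ATP (CellTiter-Glo, 20 min RT) after 40 hr compound exposure of BJ fibroblasts at 37 °C. Titrations scaled between DMSO and 100 uM tamoxifen, Hill-fitted for AC50.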

[4] = Cell Viability - Jurkat (AID 426;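 active = dose-dependent loss of cell ATP signal giving a full or clear fitted curve, ranked by lower potency value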; note: potency is the fitted concentration of half-maximal effect); conditions: qHTS
Method in brief: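 qHTS, 1536-well; Jurkat E6-1, 5000 cells/well, complete medium; cpd 40 hr, 37 °C; CellTiter-Glo 20 min RT; luminescence. AC50 by Hill fit.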

[5] = Cell Viability - Hek293 (AID 427;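 active = compounds whose dose-response curve shows a full or clear partial loss of cell viability, called from curve shape rather than a numeric limit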;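 note: potency is the fitted concentration of half-maximal effect; cells exposed to compound for 40 hours at 37 °C before reading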); conditions: qHTS
Method in brief: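 Luminescent ATP content (CellTiter-Glo, 20 min at room temperature) was measured after a 40 hr, 37 °C compound exposure of HEK293 cells. AC50 values came from Hill-equation fits of qHTS concentration-response data normalized to DMSO and 100 uM tamoxifen.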

[6] = Cell Viability - HepG2 (AID 433; calls by dose curve;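 note: potency is the fitted concentration of half-maximal effect; potency for ATP loss meaning cytotoxicity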); conditions: qHTS
Method in brief: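 Read-out is luciferase-based quantitation of cellular ATP as a measure of viable HepG2 cells after 40 h treatment at 37 °C. Signal decrease is scaled between DMSO-only and 100 uM tamoxifen controls, with AC50 fitted by the Hill equation.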

[7] = Cell Viability - SK-N-SH (AID 435; calls by dose curve;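 note: potency is the fitted concentration of half-maximal effect; compound exposure lasted 40 h at 37 °C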); conditions: SK-N-SH neuroblastoma cell viability qHTS
Method in brief: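 Luminescent ATP signal served as the viability read-out after 40 hours of compound treatment of human neuroblastoma SK-N-SH cells. Concentration-response data, scaled between DMSO and 100 uM tamoxifen, gave AC50 values by standard Hill modeling.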

[8] = NFAT Signaling Pathway (AID 444; active = well fitted curve in either direction with a large enough effect, not every such curve was filed as active;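 note: carbachol stimulus at about its EC50 of 1 µM final; % is set by controls: 0 for no effect and ±100 for the full control effect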); conditions: Jurkat NFAT-bla M1, carbachol, beta-lactamase ratio, 5 h; at 17.2 µM (top of the series)
Method in brief: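 Jurkat cells carrying an NFAT-driven β-lactamase reporter and co-transfected muscarinic M1 receptor were treated with compound plus carbachol (1 uM final, an EC50 level) for 5 h at 37 °C. CCF4 loading followed for 1 h at RT; 460/530 nm ratio gave %activity.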

[9] = Stat Signaling Pathway (AID 446; active = well fitted curve in either direction with a large enough effect, not every such curve was filed as active;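 note: ME-180 cervical cancer cells given 40 pM IL-6 alongside compound; SIE-controlled beta-lactamase reporter measured as 460/530 nm FRET emission ratio; % is set by controls: 0 for no effect and ±100 for the full control effect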)
Method in brief: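 Reporter line: ME-180 cervical carcinoma, SIE-beta-lactamase. Treatment: compound with 40 pM IL-6, 5 hrs, 37 C, in low-serum OPTI-MEM with 10 mM HEPES pH 7.3. Detection: 460/530 nm fluorescence.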

[10] = target: Mitogen-activated protein kinase 10 (Mus musculus) (UniProt Q61831); experiment: JNK3 AlphaScreen Assay (AID 530; active = well fitted curve in either direction with a large enough effect, not every such curve was filed as active;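 note: kinase came from lysate of stimulated human HepG2 cells; signal reports phosphorylation of biotinylated GST-cJun 1-79 at Ser73 with 10 µM ATP; % is set by controls: 0 for no effect and ±100 for the full control effect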)
Method in brief: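 Inhibitors reduce antibody binding to phosphorylated biotin-cJun, lowering AlphaScreen luminescence. Lysates from HepG2 cells pre-activated by IL-1beta plus TNF-alpha supplied JNK3; compounds were titrated.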

[11] = Cell Viability - N2a (AID 540); conditions: N2a mouse neuroblastoma cell viability; at 92.2 µM (top of the series);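 note: plate controls were DMSO alone for no effect and tamoxifen control for full effect; nearly all actives have a fitted effect of over 45% in size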
Method in brief: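 Luminescent ATP signal (CellTiter-Glo, 20 min at room temperature) served as the viability read-out after N2a cells were treated with compounds for 40 hours at 37 °C. Concentration-response data were fitted to the Hill equation for AC50.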

[12] = Cell Viability - NIH 3T3 (AID 541);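 note: plate controls were DMSO alone for no effect and tamoxifen positive control for full effect; nearly all actives have a fitted effect of over 25% in size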
Method in brief: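 Luminescent ATP signal (CellTiter-Glo) served as the viability read-out after NIH 3T3 cells were exposed to compounds over a concentration range for 40 hr at 37 °C. Hill-equation modelling of concentration-response data gave AC50.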

[13] = Cell Viability - HUV-EC-C (AID 542); note: % is set by controls: 0 for no effect and ±100 for the full control effect; nearly all actives have a fitted effect of over 35% in size
Method in brief: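 qHTS cytotoxicity: HUV-EC-C, 1000 cells/well, 5 hr settle, compound 40 hr 37 °C, CellTiter-Glo, luminescence. AC50 via Hill equation.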

[14] = Cell Viability - Renal Proximal Tubule (AID 545);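 note: 0% = DMSO only and -100% = 100 µM tamoxifen; nearly all actives have a fitted effect of over 40% in size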
Method in brief: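 Luminescent ATP signal (CellTiter-Glo) served as the viability read-out after 40 hr compound exposure of freshly isolated rat proximal tubule cells at 37 °C. Concentration-dependent ATP loss was fitted with the Hill equation to give AC50.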

[15] = Cell Viability - Mesenchymal (AID 546); conditions: mesenchymal cells viability, qHTS; at 91.7 µM (top of the series);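 note: cells exposed to compound for 40 hours before reading; 0% = DMSO only and -100% = 100 µM tamoxifen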
Method in brief: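 Normal human renal glomerulus-derived kidney mesenchymal cells, 1000 per well in complete medium, were treated with compounds for 40 hr at 37 °C. Viability was read as intracellular ATP by CellTiter-Glo luminescence; AC50 values came from Hill-equation fits of qHTS concentration-response data.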

[16] = target: 3',5'-cyclic-AMP phosphodiesterase 4B (Homo sapiens) (UniProt Q07343); experiment: qHTS Assay for Inhibitors of PDE-IV (AID 607; active = well fitted activation curve with a large enough effect in the main read-out, with a control signal flat, not every such curve was filed as active; note: % of control where 0% means no effect)
3',5'-cyclic-AMP phosphodiesterase 4B (Homo sapiens), sequence (Q07343 whole entry, looked up): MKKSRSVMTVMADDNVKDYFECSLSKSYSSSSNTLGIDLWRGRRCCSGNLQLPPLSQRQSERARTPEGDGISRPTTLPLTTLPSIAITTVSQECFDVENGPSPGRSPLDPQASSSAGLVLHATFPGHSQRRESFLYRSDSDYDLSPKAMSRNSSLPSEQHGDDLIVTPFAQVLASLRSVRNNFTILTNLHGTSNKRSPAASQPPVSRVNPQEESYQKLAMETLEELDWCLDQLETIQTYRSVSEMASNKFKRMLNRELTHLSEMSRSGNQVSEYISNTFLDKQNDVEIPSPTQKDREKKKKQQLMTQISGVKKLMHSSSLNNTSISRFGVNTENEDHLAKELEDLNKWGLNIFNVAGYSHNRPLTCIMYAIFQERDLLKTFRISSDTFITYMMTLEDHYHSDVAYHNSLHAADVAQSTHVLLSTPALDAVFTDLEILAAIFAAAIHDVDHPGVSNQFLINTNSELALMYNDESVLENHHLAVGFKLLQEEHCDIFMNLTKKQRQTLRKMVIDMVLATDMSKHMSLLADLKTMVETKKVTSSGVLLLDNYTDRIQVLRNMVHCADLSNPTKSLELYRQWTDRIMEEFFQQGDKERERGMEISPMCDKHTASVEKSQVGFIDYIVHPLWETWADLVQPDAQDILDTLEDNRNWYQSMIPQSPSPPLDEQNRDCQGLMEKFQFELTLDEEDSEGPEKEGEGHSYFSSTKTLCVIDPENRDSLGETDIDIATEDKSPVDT
Method in brief: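 Cell-based read-out of cAMP via a modified cyclic nucleotide-gated channel and membrane potential dye (535/590 nm) in HEK293 cells expressing PDE4 endogenously. Compounds tested up to 22.9 uM final; 100 uM RO 20-1724 reference.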

[17] = target: Glucocorticoid receptor (Homo sapiens) (UniProt P04150); experiment: GR-GFP Redistribution (AID 450;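 active = compounds whose dose series gives a full or clear partial fitted curve of increased nuclear translocation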; note: potency is the fitted concentration of half-maximal effect); conditions: U2OS GR-GFP nuclear translocation, laser cytometry, 2 h
Glucocorticoid receptor (Homo sapiens), sequence (P04150 whole entry, looked up, the tested form may be a part): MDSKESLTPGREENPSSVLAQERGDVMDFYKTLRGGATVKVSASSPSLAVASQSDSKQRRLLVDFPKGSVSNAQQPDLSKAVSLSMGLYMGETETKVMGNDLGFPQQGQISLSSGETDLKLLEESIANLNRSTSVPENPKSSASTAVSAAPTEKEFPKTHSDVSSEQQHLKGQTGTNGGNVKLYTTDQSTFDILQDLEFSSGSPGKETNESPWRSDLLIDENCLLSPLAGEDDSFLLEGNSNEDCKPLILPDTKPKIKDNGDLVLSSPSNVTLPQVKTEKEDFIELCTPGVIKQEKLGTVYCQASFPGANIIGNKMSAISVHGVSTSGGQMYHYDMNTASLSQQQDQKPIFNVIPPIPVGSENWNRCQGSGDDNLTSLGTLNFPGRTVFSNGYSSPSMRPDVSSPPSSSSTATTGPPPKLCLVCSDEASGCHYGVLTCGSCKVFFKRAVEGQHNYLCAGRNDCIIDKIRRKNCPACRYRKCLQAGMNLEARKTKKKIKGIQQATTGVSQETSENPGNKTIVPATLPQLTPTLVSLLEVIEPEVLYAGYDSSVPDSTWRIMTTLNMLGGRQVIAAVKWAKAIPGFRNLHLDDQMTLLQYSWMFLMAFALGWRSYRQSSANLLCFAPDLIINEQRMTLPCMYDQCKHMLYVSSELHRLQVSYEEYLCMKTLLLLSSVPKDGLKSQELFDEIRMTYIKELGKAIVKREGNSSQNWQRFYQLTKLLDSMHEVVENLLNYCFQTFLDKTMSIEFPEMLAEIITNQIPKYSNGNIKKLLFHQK

[18] = target: Glucocorticoid receptor (Homo sapiens) (UniProt P04150); experiment: GR-EFC Redistribution (AID 451; calls by dose curve; note: potency is the fitted concentration of half-maximal effect); conditions: CHO-K1 GR-EFC translocation, beta-gal luminescence, 2 h
Method in brief: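 CHO-K1 cells stably expressing nuclear-localized β-gal enzyme acceptor and GR fused C-terminally to the enzyme donor fragment; ligand-driven nuclear translocation restores β-gal by complementation. Compounds titrated up to 46 uM final, 2 h at 37 °C; luminescence read.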

[19] = Cell Viability - SH-SY5Y (AID 544); conditions: SH-SY5Y neuroblastoma cell viability; at 92.2 µM (top of the series);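 note: 0% = DMSO alone and -100% = 100 µM tamoxifen; nearly all actives have a fitted effect of over 55% in size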
Method in brief: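 Luminescent ATP read-out (CellTiter-Glo) measures loss of viable SH-SY5Y neuroblastoma cells after 40 hr compound exposure at 37 °C. AC50 values derive from standard Hill modelling of qHTS concentration-response data.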

CCOc1ccc2c(c1)C(C)=CC(C)(C)N2
active: Potency [2] 5.01 µM
inactive: outcome [1] | Potency [3] > 92 µM | Potency [4] > 92 µM | Potency [5] > 92 µM | Potency [6] > 92 µM | Potency [7] > 92 µM | activity change, negative = inhibition [8] 4.3% | outcome [9] | outcome [10] | activity change, negative = cytotoxicity [11] -9.52% | outcome [12] | Potency [13] | outcome [14] | activity change, negative = cytotoxicity [15] 9.89% | outcome [16]

COC(=O)C1=C(C)NC(C)=C(C(=O)OCCCN2CCC(c3ccccc3)(c3ccccc3)CC2)[C@H]1c1cccc([N+](=O)[O-])c1
inactive: Potency [17] > 46 µM | Potency [18] > 46 µM | outcome [10] | outcome [16]

CCCCC/C=C\C/C=C\CCCCCCCC(=O)O
inactive: Potency [3] > 92 µM | Potency [4] > 92 µM | Potency [5] > 92 µM | Potency [6] > 92 µM | Potency [7] > 92 µM | activity change, negative = cytotoxicity [11] -28.9% | outcome [12] | Potency [13] | viability change, negative = cytotoxic [19] 0.00595% | outcome [14] | activity change, negative = cytotoxicity [15] 8.92%

CC1=C2[C@@H]([C@H](C)CC[C@H]2/C=C(\C)C(=O)O)[C@H](O)C1
inactive: Potency [3] > 92 µM | Potency [4] > 92 µM | Potency [5] > 92 µM | Potency [6] > 92 µM | Potency [7] > 92 µM | outcome [10] | activity change, negative = cytotoxicity [11] 6.2% | outcome [12] | Potency [13] | viability change, negative = cytotoxic [19] -4.63% | outcome [14] | activity change, negative = cytotoxicity [15] 8.87%

CC(O)CO (configuration not stated)
inactive: Potency [3] > 92 µM | Potency [4] > 92 µM | Potency [5] > 92 µM | Potency [6] > 92 µM | Potency [7] > 92 µM | outcome [10] | activity change, negative = cytotoxicity [11] -4.29% and -9.5% | outcome [12] | Potency [13] | viability change, negative = cytotoxic [19] -13.2% and -4.54% | outcome [14] | activity change, negative = cytotoxicity [15] 1.55% and 7.01%

Cc1ccccc1
inactive: Potency [3] > 92 µM | Potency [4] > 92 µM | Potency [5] > 92 µM | Potency [6] > 92 µM | Potency [7] > 92 µM | outcome [10] | activity change, negative = cytotoxicity [11] 5.04% and 4.17% | outcome [12] | Potency [13] | viability change, negative = cytotoxic [19] -8.19% and -6.58% | outcome [14] | activity change, negative = cytotoxicity [15] 6.68% and 3.68%

CCOC(C)=O
inactive: Potency [3] > 92 µM | Potency [4] > 92 µM | Potency [5] > 92 µM | Potency [6] > 92 µM | Potency [7] > 92 µM | outcome [10] | activity change, negative = cytotoxicity [11] 9.44% | outcome [12] | Potency [13] | viability change, negative = cytotoxic [19] -3.69% | outcome [14] | activity change, negative = cytotoxicity [15] 10.1%

O=S(=O)(O)O
inactive: Potency [3] > 92 µM | Potency [4] > 92 µM | Potency [5] > 92 µM | Potency [6] > 92 µM | Potency [7] > 92 µM | outcome [10] | activity change, negative = cytotoxicity [11] -3.09% and 7.28% | outcome [12] | Potency [13] | viability change, negative = cytotoxic [19] 2.52% and 9.94% | outcome [14] | activity change, negative = cytotoxicity [15] -5.83% and 4.47%

CCCCCCCC/C=C\CCCCCCCC(=O)O
inactive: Potency [3] > 92 µM | Potency [4] > 92 µM | Potency [5] > 92 µM | Potency [6] > 92 µM | Potency [7] > 92 µM | outcome [10] | activity change, negative = cytotoxicity [11] -2.98% | outcome [12] | Potency [13] | viability change, negative = cytotoxic [19] 3.98% | outcome [14] | activity change, negative = cytotoxicity [15] 16.2%

IC(I)I
inactive: Potency [3] > 92 µM | Potency [4] > 92 µM | Potency [5] > 92 µM | Potency [6] > 92 µM | Potency [7] > 92 µM | outcome [10] | activity change, negative = cytotoxicity [11] -10.4% | outcome [12] | Potency [13] | viability change, negative = cytotoxic [19] -2.58% | outcome [14] | activity change, negative = cytotoxicity [15] 5.44%

CC(=O)N[C@@H](CC(=O)O)C(=O)N[C@@H](CCC(=O)O)C(=O)O (Ac-Asp-Glu-OH)
inactive: Potency [2] | activity change, negative = inhibition [8] -12.3% | outcome [9] | Potency [17] > 20.6 µM and > 46 µM | Potency [18] > 20.6 µM and > 46 µM | outcome [10] | outcome [16]
